These results are taken from PubChem BioAssay (NCI).

Test systems include NCI-H23 lung; NCI-H226 lung; NCI-H322M lung; HOP-62 NSCLC; NCI-H460 lung; HOP-92 NSCLC; NCI-H522 lung; A549/ATCC NSCLC; 786-0 renal; COLO 205 colon; DU-145 prostate; K-562 leukemia; MALME-3M melanoma; MDA-MB-231 breast; RXF 393 renal; SF-268 CNS; SF-295 CNS; SF-539 CNS; UACC-257 melanoma; M14 melanoma.
Common to all, as to assay: NCI-60 one-dose screen, 48 h (100 = growth as untreated, 0 = no growth, -100 = all killed)
Common to all, as to conditions: 10 µM unless noted

The structures appear in SMILES notation. Values joined by “and” are separate entries in the source; they are usually repeats but may differ in a detail not shown here. Identical values can stand only once. Compounds without any hit were thinned out: in the full panel of roughly 83,000, 20% have a hit.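 48-hour exposure, single concentration, 96-well plates; percent growth endpoint where 0 means no net growth. Active: below 10.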 Values without a mark were called inactive. Active and inactive are the calls of the source.

On to `O=c1[nH]c(=S)[nH]n1C(=S)n1[nH]c(=S)[nH]c1=O`, for which the growth is 110% in the test on NCI-H23 lung; 85% in the test with NCI-H226 lung; 96.8% in the test on NCI-H322M lung; 97.2% in the test on HOP-62 NSCLC; 103% with NCI-H460 lung; 82.2% with HOP-92 NSCLC. The growth in the test on NCI-H522 lung was 84.6%; in the test on A549/ATCC NSCLC, 93.6%; with 786-0 renal, 106%; in the test on COLO 205 colon it was 111%; with DU-145 prostate, 110%; in the test with K-562 leukemia, 98.8%. The growth in the test with MALME-3M melanoma is 102%; in the test on MDA-MB-231 breast, 111%; with RXF 393 renal, 95.6%; with SF-268 CNS it was 103%; in the test with SF-295 CNS it was 97.8%; in the test with SF-539 CNS, 110%. Also, the growth is 108% with UACC-257 melanoma and 105% with M14 melanoma.

Consider `N=c1sc2ccccc2n1CC(=O)O`, for which the growth with NCI-H23 lung is 108%; in the test with NCI-H226 lung, 98.1%; in the test on NCI-H322M lung it was 103%; with HOP-62 NSCLC it was 88.8%; with NCI-H460 lung, 109%; in the test on HOP-92 NSCLC it was 82.1%. Also, the growth with NCI-H522 lung was 87.1%; in the test on A549/ATCC NSCLC, 83.7%; in the test with 786-0 renal, 101%; in the test with COLO 205 colon, 106%; in the test on DU-145 prostate it was 110%; in the test on K-562 leukemia it was 108%. Also, the growth was 110% in the test with MALME-3M melanoma; 102% in the test on MDA-MB-231 breast; 113% in the test with RXF 393 renal; 98.7% in the test on SF-268 CNS; 98% with SF-295 CNS; 101% in the test with SF-539 CNS. The growth in the test with UACC-257 melanoma is 89.7%; in the test on M14 melanoma, 95.7%.

For the compound `O=C(O)c1cccc(Br)c1`, the growth was 111% and 102% in the test with NCI-H23 lung; 98.5% with NCI-H226 lung; 96.4% and 95.8% in the test on NCI-H322M lung; 95.5% and 100% in the test on HOP-62 NSCLC; 115% and 105% with NCI-H460 lung; 101% and 102% in the test with HOP-92 NSCLC. In addition, the growth in the test on NCI-H522 lung is 103% and 85.5%; in the test on A549/ATCC NSCLC it was 98.8% and 87%; in the test with 786-0 renal, 96.4% and 96.8%; in the test with COLO 205 colon, 115%; in the test with DU-145 prostate it was 113% and 114%; in the test with K-562 leukemia it was 89.4% and 93.6%. Besides, the growth is 99.5% and 107% with MALME-3M melanoma; 97.9% and 114% in the test with MDA-MB-231 breast; 108% and 107% with RXF 393 renal; 101% and 102% in the test with SF-268 CNS; 94.3% and 98.2% in the test with SF-295 CNS; 94% and 98.7% in the test with SF-539 CNS. Further, the growth in the test with UACC-257 melanoma is 97.6% and 85.2%; in the test on M14 melanoma, 99.7% and 103%.

In the case of `CC(C)=NOC(C)C(=O)O` (stereo not given), the growth in the test on NCI-H23 lung is 108%; with NCI-H226 lung, 104%; in the test on NCI-H322M lung, 118%; with HOP-62 NSCLC, 110%; in the test with NCI-H460 lung, 107%; with HOP-92 NSCLC, 73%. Further, the growth in the test on NCI-H522 lung is 111%; in the test on A549/ATCC NSCLC, 98.8%; with 786-0 renal, 97.8%; with COLO 205 colon, 111%; in the test with DU-145 prostate, 147%; with K-562 leukemia it was 76.5%. The growth in the test on MALME-3M melanoma was 112%; in the test on MDA-MB-231 breast, 99.8%; with RXF 393 renal it was 116%; in the test with SF-268 CNS, 101%; in the test with SF-295 CNS, 93.1%; in the test on SF-539 CNS it was 102%. In addition, the values for the growth in the test on UACC-257 melanoma and in the test with M14 melanoma were 92.9% and 94.4%, respectively.

In the case of `Nc1ccc2ccc(NS(=O)(=O)N3CCCCC3)cc2c1`, the growth is 43.8% in the test on NCI-H23 lung; 15.2% in the test with NCI-H226 lung; 50.9% in the test on NCI-H322M lung; 35.4% in the test with HOP-62 NSCLC; 7.56% (active) with NCI-H460 lung; 68% in the test with HOP-92 NSCLC. Also, the growth was 47.5% with NCI-H522 lung; 39.3% with A549/ATCC NSCLC; 30.7% in the test with 786-0 renal; -40.9% (active) with COLO 205 colon; 12.7% in the test with DU-145 prostate; 8.04% (active) in the test with K-562 leukemia. Besides, the growth with MALME-3M melanoma was 45.3%; with MDA-MB-231 breast it was 11.8%; in the test on RXF 393 renal it was 51.4%; in the test on SF-268 CNS, 32.3%; with SF-295 CNS, 15.1%; with SF-539 CNS, -21.7% (active). Besides, the growth is 87.7% with UACC-257 melanoma and 11.2% with M14 melanoma.

Turning to `CCOC(=O)NC(N)=O`, the growth was 103% and 99% in the test on NCI-H23 lung; 99.8% and 96.5% with NCI-H226 lung; 93% and 105% in the test on NCI-H322M lung; 88.5% and 111% in the test on HOP-62 NSCLC; 105% and 104% with NCI-H460 lung; 102% in the test on HOP-92 NSCLC. The growth with NCI-H522 lung is 89.4% and 103%; in the test on A549/ATCC NSCLC, 104% and 107%; in the test with 786-0 renal, 97.3% and 101%; in the test with COLO 205 colon, 110% and 118%; with DU-145 prostate, 111% and 119%; in the test on K-562 leukemia it was 90.7% and 110%. Also, the growth with MALME-3M melanoma was 93.3%; in the test with MDA-MB-231 breast, 118% and 102%; in the test with RXF 393 renal, 114%; in the test on SF-268 CNS, 106% and 119%; in the test on SF-295 CNS it was 99.9% and 93.2%; in the test on SF-539 CNS, 95.6% and 99.2%. Also, the growth in the test on UACC-257 melanoma is 94% and 97.1%; in the test with M14 melanoma, 101%.
